Hits are enriched below; roughly 8.1% of the tested compounds scored in any of these assays.
Gal4-VP16 FLuc: Gal4-VP16 reporter inhibition counter-screen | Drosophila S2 Gal4-VP16 UAS-luciferase, luminescence, 20 h | Potency, µM (titrated, usually from 53.6 µM), for inactives: at the highest dose activity, negative = inhibition, actives largely listed as inhibitors | 310,000 tested, 3.5% active;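 also: Gal4-VP16 expression switched on by copper sulfate through the metallothionein promoter; % is scaled to controls: 0 for no effect and ±100 for the full control effect; nearly all actives have a fitted effect of over 50% in size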
PINK1 expr mod: PINK1 expression modulation. Potency, µM (titrated, usually from 76.6 µM), for inactives: at the top dose activation (PINK1 increase), hits mostly activators. 410,000 tested, 0.2% active. AID 624263. PINK1 immunofluorescence, high-content cytometry, 24 h; active = well fitted activation curve with a large enough effect; inconclusive = small, poorly fitted or top-dose-only effect; cell line not stated here; also: % of control where 0% means no effect; nearly all actives have a fitted effect of over 65% in size
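A stable cell line was treated with compounds at 5 concentrations for 24 hours, with CCCP as control. PINK1 levels and mitochondrial localization were measured by immunofluorescence with mitochondrial, cell and nuclear markers after fixation, read by laser-scanning cytometry.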
Sfp PPTase inh: inhibitors of Bacillus subtilis Sfp phosphopantetheinyl transferase; Potency, µM, for inactives: largest response in the series, negative = inhibition, usual class: inhibitors; Q9F4F7; 310,000 tested, 3.5% active; Biochemical Sfp PPTase activity, qHTS; AID 1490;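 also: the enzyme is Sfp with the accession as filed and its product quenches rhodamine fluorescence; 0% = enzyme reaction without inhibitor and -100% = no enzyme wells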
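Fluorescence-quenching assay with 15 nM Sfp, 5 uM rhodamine-CoA and 12.5 uM BHQ-2-labelled ybbR peptide in pH 7.6 Hepes/MgCl2 buffer. Enzyme was pre-incubated with compound for 15 min at room temperature. Rate was taken from the 30-min fluorescence change (525/598 nm).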
ClpP mod: qHTS Assay for Activators of ClpP. purified B. subtilis ClpP, FRET peptide cleavage, 20 min. Potency, µM (series often up to 57.5 µM), inactives show at the top dose activity change, negative = active. 340,000 tested, 1.9% active; active = well fitted falling curve with a large enough effect; inconclusive = small, poorly fitted or top-dose-only effect; inactive = no such curve, though single readings can be large or run the other way; also: the source files actives as falling curves though it sought activators and does not explain the sign; nearly all actives have a fitted effect of over 65% in size
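Buffer: 100 mM Tris/HCl pH8, 100 mM KCl, 0.05% low protease BSA, 2.5% glycerol, 0.01% Tween-20. ClpP 10 microg/mL final; 20 min RT; delta FRET normalized to ADEP and DMSO controls.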
RORg inh: inhibitors of mouse ROR gamma transcriptional activity. P51450. Drosophila S2 Gal4-RORgamma UAS-luciferase reporter, 20 h. Potency, µM (titrated, usually from 53.6 µM), for the others: at the highest dose activity change, negative = inhibition, actives largely listed as inhibitors. 310,000 tested, 5.4% active; also: % is scaled to controls: 0 for no effect and ±100 for the full control effect; nearly all actives have a fitted effect of over 60% in size
Target sequence (P51450 whole entry, looked up, the tested form may be a part): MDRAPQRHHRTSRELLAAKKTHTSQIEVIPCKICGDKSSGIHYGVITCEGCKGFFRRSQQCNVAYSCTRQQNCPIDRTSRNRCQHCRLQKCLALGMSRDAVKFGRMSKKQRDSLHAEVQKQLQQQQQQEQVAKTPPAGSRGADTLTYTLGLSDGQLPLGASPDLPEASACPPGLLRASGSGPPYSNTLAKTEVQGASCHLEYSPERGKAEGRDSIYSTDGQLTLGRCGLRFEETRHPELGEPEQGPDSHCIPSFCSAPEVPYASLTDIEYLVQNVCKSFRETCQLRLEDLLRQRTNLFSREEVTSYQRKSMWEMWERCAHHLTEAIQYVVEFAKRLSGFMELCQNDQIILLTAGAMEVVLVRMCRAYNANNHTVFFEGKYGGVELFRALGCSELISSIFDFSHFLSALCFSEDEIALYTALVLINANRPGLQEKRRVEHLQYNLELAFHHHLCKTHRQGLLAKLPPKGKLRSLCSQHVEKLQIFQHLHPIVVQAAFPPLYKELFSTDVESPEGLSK
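Read-out: Photinus luciferase luminescence; inhibitors lower reporter signal. Insect Schneider cells with Gal4-ROR gamma fusion under metallothionein promoter, UAS reporter; 700 uM final copper sulfate induction, 20 hr, ambient temperature.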
Epigenetic reg: regulators of epigenetic silencing causing reporter derepression in mouse cells; murine LDR cells, GFP reporter derepression, 30 h; Potency, µM (top dose mostly 53.9 µM), inactives show top-dose GFP activation, actives largely listed as activators; 280,000 tested, 0.2% active; AID 1865; also: % of control where 0% means no effect; nearly all actives have a fitted effect of over 60% in size
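In this reporter-derepression format, murine cells bearing a silenced integrated CMV-GFP locus incubate with test compound (30 h, 37 C), then are washed and imaged; fluorescent objects of 20–120 um count as induced cells.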
Active calls of the source: *; ? = inconclusive; · = no result shown; ! = not active in a repeat; [ ] = another dose, or the depositor's remark. Unless noted, calls follow the shape of the dose curve; as a rule, active = well fitted curve in the direction sought with a large enough effect; inconclusive = small, poorly fitted or top-dose-only effect, or another doubt; inactive = no such curve, though single readings can be large; an effect the other way counts as inactive or inconclusive. Potency is read from the fitted curve at half-maximal effect.

SMILES | Gal4-VP16 FLuc | PINK1 expr mod | Sfp PPTase inh | ClpP mod | RORg inh | Epigenetic reg
CCOc1ccc(CNC(=O)CCS(=O)(=O)Cc2ccc(C)cc2)cc1OC | -3%[10 µM] | 2% | 5% | 25µM* | 32% | 0%
Cc1csc(NC(=O)c2cc3c(s2)CCC3)n1 | 8.9µM* | -1% | -4% | -6% | 2µM* | 1%
CCc1ccc2occ(CC(=O)Nc3c(C(=O)Nc4ccc(Cl)cc4)oc4ccccc34)c2c1 | · | 7% | · | 16µM* | · | 10%
CCOC(=O)c1cc(C)[nH]c(=S)c1C#N | -15% | 1% | 40µM* | -3% | ? | -1%
Cc1ccc(-c2nnc(Cc3ccc([N+](=O)[O-])cc3)o2)cc1 | ? | 1% | 0% | -2% | 0.28µM* | 0%
COc1cccc2c(SCC(=O)N/N=C/c3ccc(O)cc3O)cc(C)nc12 | 2% | -2% | 15% | · | ? | 1%
CN(c1ccccc1)S(=O)(=O)c1ccc(NC(=O)c2cccs2)cc1 | -6% | 1% | 19% | · | 17% | 1%
COc1cccc(C(=O)Nc2ccc(C(=O)OCc3cc(=O)n4nc(C5CC5)sc4n3)cc2)c1 | · | 6% | · | -20% | · | 2%
COc1ccc(CNC(=O)C2=C(C)C(=O)OC23CCN(C(C)=O)CC3)cc1 | · | 0% | · | 3% | · | -1%
Cc1ccccc1OCC(=O)Nc1ccc(OCc2cc(=O)n3ccsc3n2)cc1 | · | ? | · | 0% | · | 4%
O=C1c2ccccc2C(=O)N1CCSc1n[nH]c(=S)s1 | 11% | 2% | 50µM* | 103% | -25% | 1%
Clc1ccc(CNc2ncnc3nc[nH]c23)cc1 | · | -1% | · | 1% | · | ·
COc1cc(C(=O)Nc2ccccc2N2CCOCC2)ccc1OCC(=O)N1CCOCC1 | · | 1% | · | -2% | · | ·
COc1ccc(NC(=S)N2CCc3ccccc3C2)cc1OC | -6% | 3% | 11% | -1% | 11µM* | -1%
CCCS(=O)(=O)c1ncc(Cl)c(C(=O)Nc2sc3c(c2C(=O)NCC)CCCC3)n1 | · | 2% | · | -4% | · | ·
CCN(Cc1ccccc1)S(=O)(=O)c1ccc2[nH]c3c(c2c1)CCCCC3 | · | ? | · | ? | · | -1%
CC1CC(C)(C)NC(=S)N1CCCC(=O)N1CCN(c2ccc(F)cc2)CC1 (stereo unspecified) | -95% | -1% | 2% | -1% | 10µM* | -1%
Brc1ccc2c(c1)OCCOCCOc1cc(Br)ccc1OCCOCCOCCO2 | 16%[0.365 µM] | ? | 8% | -1% | ? | -10%
Cc1ccc(S(=O)C(c2ccccc2)c2ccccc2)cc1 (stereo unspecified) | · | 2% | · | 1% | · | ·
O=C(CSc1nnc(-c2cccs2)o1)Oc1ccccc1Cl | · | 1% | · | 28% | · | -3%
CCCCC(=O)NC(=S)Nc1ccccc1N1CCCCC1 | 8.9µM* | 4% | 3% | -1% | 4.5µM* | 1%
COc1ccc(/C=N/NC(=O)c2ccccc2O)cc1CSc1ccccn1 | ? | 8% | -8% | -6% | 16µM* | -1%
Cc1n[nH]c(=S)c2nn(-c3ccccc3F)c(C)c12 | ? | 0% | -17% | -1% | ? | 1%
S=c1[nH]nc(C2CCCCC2)n1/N=C/c1ccccc1Cl | ? | 8% | 63µM* | 1% | 11µM* | ·
Cc1[nH]c(=S)c(C#N)c(C)c1Cc1ccc(Cl)cc1Cl | 20µM* | 2% | 18% | -2% | 3.2µM* | 0%
COc1ccc(-c2noc(CCCC(=O)NC3CCCC3)n2)cc1 | 14µM* | 0% | -2% | · | 4.5µM* | ·
CCOC(=O)N/N=C\c1ccc([N+](=O)[O-])s1 | 3% | 8% | -19% | · | -14% | 9%
O=C(Nc1ccc2ccccc2c1)c1ccccc1Cl | · | 2% | · | 0% | · | ·
CC1(C)CC(=O)C2=C(C1)N(c1cccc(O)c1)C1=C(C2)C(=O)CC(C)(C)C1 | 2% | 1% | 10µM* | -3% | -21% | 8%

Screening data as filed in PubChem BioAssay.
